Calls of active or inactive are those of the source.

Assay [1] in a line: optical density shifts of acrAB sulA E. coli – strain DRC41, OD650, 48 h, E. coli filamentation inducer project, primary screen (AID 1152).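 Note: E. coli MC1000 strain DRC41 lacking acrAB efflux pump and sulA.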 Particulars: higher = more signal, called active from +8 up or from −8 down.
Assay [2] can be described thus: probe aLefty1 binding on compound microarray – biochemical, small-molecule microarray, 635/667 nm fluorescence, primary screen (AID 1153).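 Note: score merges spot fluorescence with signal-to-noise ratio from the scanned slide images.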 The settings on record: higher = more signal.
A short description of assay [3]: plasmodial surface anion channel blockers, osmotic lysis – cell-based, P. falciparum Indochina, OD700, 1 h, primary screen (AID 1154). Particulars: P. falciparum Indochina infected RBC osmotic lysis, higher = more signal, called active from +8 up or from −8 down.
The nature of assay [4]: plasmodial surface anion channel blockers, osmotic lysis – cell-based, P. falciparum Indochina, OD700, 2 h, primary screen (AID 1155).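 Note: lysis reports solute entry through the parasite surface anion channel PSAC.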 Particulars: P. falciparum Indochina infected erythrocytes, higher = more signal, called active from +8 up or from −8 down.
Assay [5] in a line: changes in parasitized red cell lysis, either direction – P. falciparum Indochina, OD700, 3 h, PSAC antagonist project, primary screen (AID 1156). Particulars: P. falciparum-infected erythrocytes, osmotic lysis, higher = more signal, called active from +8 up or from −8 down.
A short description of assay [6]: plasmodial surface anion channel blockers, osmotic lysis – cell-based, P. falciparum Indochina, OD700, 18 h, primary screen (AID 1157). The settings on record: P. falciparum Indochina infected erythrocytes, osmotic lysis OD700, 18 h; higher = more signal, called active from +8 up or from −8 down.
A short description of assay [7]: S6 kinase pathway phospho-S6 level changes – cell-based, A549, cytoblot, luminescence, serum-stimulated, primary screen (AID 1158).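 Note: serum-stimulated A549 lung adenocarcinoma cells; signal is phosphorylated S6 detected by cytoblot immunostaining with HRP secondary.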 Particulars: 5 h, higher = more signal.
Assay [8] deals with NADPH oxidase 2 (Homo sapiens) (UniProt P04839). Description: compounds shifting NOX2 Amplex Red fluorescence – cell-based, HEK293-NOX2, PMA-stimulated, NOX inhibitor project, primary screen (AID 1159). Note: test concentration not given here. Particulars: 45 min, higher = more signal, called active from +8 up or from −8 down.
Sequence of NADPH oxidase 2 (Homo sapiens) (P04839 whole entry, looked up): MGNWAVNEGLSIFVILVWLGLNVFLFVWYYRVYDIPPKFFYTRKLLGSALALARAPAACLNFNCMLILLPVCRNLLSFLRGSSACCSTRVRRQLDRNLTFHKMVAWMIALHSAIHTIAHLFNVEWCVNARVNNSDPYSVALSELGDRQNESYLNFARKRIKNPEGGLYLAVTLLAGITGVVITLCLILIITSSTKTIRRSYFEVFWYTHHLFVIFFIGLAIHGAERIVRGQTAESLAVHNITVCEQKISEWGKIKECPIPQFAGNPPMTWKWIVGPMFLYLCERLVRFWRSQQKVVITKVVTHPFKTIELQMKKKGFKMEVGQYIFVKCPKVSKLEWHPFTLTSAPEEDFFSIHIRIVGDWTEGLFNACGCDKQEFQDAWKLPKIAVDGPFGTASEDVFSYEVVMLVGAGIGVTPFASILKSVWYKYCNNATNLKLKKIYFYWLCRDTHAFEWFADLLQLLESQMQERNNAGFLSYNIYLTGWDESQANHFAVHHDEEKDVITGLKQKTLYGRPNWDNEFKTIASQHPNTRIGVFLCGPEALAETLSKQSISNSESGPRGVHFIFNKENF
Assay [9] deals with NADPH oxidase 4 (Homo sapiens) (UniProt Q9NPH5). Put plainly: compounds shifting NOX4 Amplex Red fluorescence – cell-based, HEK293-NOX4, tetracycline-induced, NOX inhibitor project, primary screen (AID 1160). Particulars: HEK293-NOX4, Amplex Red H2O2 fluorescence, 45 min; higher = more signal, called active from +8 up or from −8 down.
Sequence of NADPH oxidase 4 (Homo sapiens) (Q9NPH5 whole entry, looked up): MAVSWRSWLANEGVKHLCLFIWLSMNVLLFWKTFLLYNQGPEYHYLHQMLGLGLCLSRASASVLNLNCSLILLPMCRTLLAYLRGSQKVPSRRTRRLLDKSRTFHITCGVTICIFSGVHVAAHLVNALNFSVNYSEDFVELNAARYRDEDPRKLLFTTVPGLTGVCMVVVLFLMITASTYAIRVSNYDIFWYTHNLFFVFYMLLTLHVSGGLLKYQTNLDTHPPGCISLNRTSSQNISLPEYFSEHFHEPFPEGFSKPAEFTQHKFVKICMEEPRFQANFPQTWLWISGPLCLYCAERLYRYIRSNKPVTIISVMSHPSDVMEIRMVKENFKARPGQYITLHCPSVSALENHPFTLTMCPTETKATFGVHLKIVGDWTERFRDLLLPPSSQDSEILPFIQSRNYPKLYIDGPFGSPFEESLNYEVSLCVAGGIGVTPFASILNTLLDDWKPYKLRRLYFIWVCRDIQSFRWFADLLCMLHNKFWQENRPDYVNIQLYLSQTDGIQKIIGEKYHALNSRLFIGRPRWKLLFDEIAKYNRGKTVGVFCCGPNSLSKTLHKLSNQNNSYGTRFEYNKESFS
The target in assay [10] is NADPH oxidase 5 (Homo sapiens) (UniProt Q96PH1). Put plainly: compounds shifting NOX5 Amplex Red fluorescence – cell-based, HEK293-NOX5, NOX inhibitor project, primary screen (AID 1161). The settings on record: HEK293-NOX5, ionomycin, 45 min, higher = more signal.
Sequence of NADPH oxidase 5 (Homo sapiens) (Q96PH1 whole entry, looked up): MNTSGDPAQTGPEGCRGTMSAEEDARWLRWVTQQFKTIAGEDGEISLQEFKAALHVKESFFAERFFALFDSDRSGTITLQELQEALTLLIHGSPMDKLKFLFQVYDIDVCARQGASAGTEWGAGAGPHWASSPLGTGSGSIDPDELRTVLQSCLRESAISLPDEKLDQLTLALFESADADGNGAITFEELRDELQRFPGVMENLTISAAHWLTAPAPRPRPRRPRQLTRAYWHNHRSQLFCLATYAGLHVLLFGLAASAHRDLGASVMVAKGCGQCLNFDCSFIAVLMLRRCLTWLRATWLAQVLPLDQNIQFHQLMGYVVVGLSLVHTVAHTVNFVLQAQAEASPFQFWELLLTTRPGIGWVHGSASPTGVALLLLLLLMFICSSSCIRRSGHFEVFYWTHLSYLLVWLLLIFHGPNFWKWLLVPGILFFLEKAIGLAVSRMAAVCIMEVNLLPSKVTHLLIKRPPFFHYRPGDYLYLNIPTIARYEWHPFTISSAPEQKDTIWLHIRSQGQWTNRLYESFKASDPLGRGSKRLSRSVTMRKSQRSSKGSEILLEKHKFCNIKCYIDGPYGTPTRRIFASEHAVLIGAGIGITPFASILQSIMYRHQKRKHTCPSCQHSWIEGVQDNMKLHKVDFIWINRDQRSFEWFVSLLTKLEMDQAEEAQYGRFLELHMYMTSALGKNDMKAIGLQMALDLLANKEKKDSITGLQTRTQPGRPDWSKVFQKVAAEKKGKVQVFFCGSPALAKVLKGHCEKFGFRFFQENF
Assay [11] in a line: compound effects on lung adenocarcinoma cell viability – A549, calcein-AM fluorescence, 48 h, basal, profiling panel (AID 1162). Note: test concentration not given here. Particulars: higher = more signal.
Assay [12] is described as follows: compound effects on differentiated 3T3-L1 adipocyte viability – cell-based, 3T3-L1 adipocytes, calcein-AM fluorescence, 48 h, basal, profiling panel (AID 1163). Note: test concentration not given here. The settings on record: 3T3-L1 adipocytes viability, higher = more signal.
Assay [13] can be described thus: compound effects on hepatocellular carcinoma cell viability – HepG2, calcein-AM fluorescence, 48 h, basal, profiling panel (AID 1164). Note: test concentration not given here. Particulars: higher = more signal.
Assay [14] is described as follows: compound effects on multiple myeloma cell viability – MM1S, calcein-AM fluorescence, 48 h, basal, profiling panel (AID 1165).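 Note: viability of MM1S multiple myeloma cells under basal unstimulated conditions; test concentration not given here.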 The settings on record: higher = more signal.
Assay [15] is described as follows: calcein-AM signal in unstimulated myeloma cells – cell-based, calcein-AM fluorescence, 48 h, PK04 Diversity Set, profiling panel (AID 1166).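 Note: cells grown under basal conditions without added stimulus; test concentration not given here.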 Particulars: RPMI8226 myeloma viability, higher = more signal.
Assay [16] in a line: JC-1 mitochondrial signal, unstimulated HepG2 cells – cell-based, JC-1 fluorescence, 24 h, 100 nL compound, profiling panel (AID 1167). Note: test concentration not given here. Particulars: HepG2 mitochondrial potential, higher = more signal.
A short description of assay [17]: JC-1 mitochondrial signal, unstimulated adipocytes – cell-based, JC-1 fluorescence, 3T3-L1 adipocytes, 24 h, 100 nL compound, profiling panel (AID 1168). Note: test concentration not given here. The settings on record: JC-1 mitochondrial fluorescence, higher = more signal, called active from +8 up or from −8 down.
Assay [18] is described as follows: JC-1 mitochondrial signal, unstimulated myeloma cells – cell-based, JC-1 fluorescence, RPMI8226, 24 h, 100 nL compound, profiling panel (AID 1169). Note: test concentration not given here. The settings on record: JC-1 mitochondrial potential fluorescence, higher = more signal.
Assay [19] can be described thus: JC-1 mitochondrial signal, unstimulated MM1S myeloma – cell-based, JC-1 fluorescence, 24 h, 100 nL compound, profiling panel (AID 1170). Note: test concentration not given here. The settings on record: MM1S mitochondrial potential, higher = more signal.
A short description of assay [20]: resazurin metabolic signal in A549 cells – cell-based, resazurin fluorescence, 24 h, PK04 Diversity Set, profiling panel (AID 1171). Note: test concentration not given here. The settings on record: A549 viability, higher = more signal, called active from +8 up or from −8 down. Background: Resazurin is reduced to fluorescent resorufin, in cell work by metabolically active cells.

Regarding `CC(C)(C)OC(=O)CC[C@]1(C(N)=O)N=C(c2ccc(OCCCO)cc2)O[C@H]1c1ccccc1CN=[N+]=[N-]`, the z-score in assay [1] is 0.434 (inactive); in assay [3], 21.6 (active); in assay [4], 5.64 (inactive); in [5], -0.173 (inactive); in [6], 0.223 (inactive); in [7], 0.0054. For the same molecule, the z-score in assay [8] is 0.709 (inactive); in [9], -0.508 (inactive); in assay [10], 1.26; in assay [11], 0.249; in [12], 0.434; in assay [13] it was 0.088. Further, the z-score in [14] is -0.0887; in [15] it was -0.387; in [16], -1.01; in assay [17] it was 0.352 (inactive); in assay [18], 0.469; in [19] it was 0.0608. In addition, the z-score in assay [20] was 0.316 (inactive). Moreover, the composite z-score in assay [2] was 0.5.

With `C[C@]1(C(=O)NCC(F)(F)F)c2ccccc2C(=O)N(Cc2ccc(OC(F)(F)F)cc2)[C@H]1c1ccc(CO)cc1`, the z-score in assay [1] is -0.831 (inactive); in [3], 2.58 (inactive); in assay [4], 0.295 (inactive); in [5], 3.67 (inactive); in assay [6], 0.451 (inactive); in assay [7] it was -0.32. Besides, the z-score in assay [8] is 1.45 (inactive); in [9] it was -0.0975 (inactive); in [10], -1.45; in assay [11], 0.377; in assay [12] it was 0.194; in assay [13] it was 0.334. Further, the z-score in assay [14] was 0.0863; in assay [15], -1.37; in assay [16], 0.756; in [17] it was -0.235 (inactive); in assay [18], 1.04; in [19], 0.157. The z-score in assay [20] is 0.0382 (inactive). For the same molecule, the composite z-score in assay [2] was -0.284.

Consider `COCCOC(=O)N1C(=O)[C@@]2(c3ccccc31)[C@H](C(N)=O)[C@H]1C(=O)O[C@H](c3ccccc3)[C@H](c3ccccc3)N1[C@@H]2c1ccc(OCCO)cc1`, for which the z-score in [1] is 1.15 (inactive); in [3], 3.76 (inactive); in [4] it was 0.527 (inactive); in [5] it was -0.535 (inactive); in assay [6], 0.436 (inactive); in assay [7], -0.211. The z-score in [8] is -0.555 (inactive); in assay [9], 1.1 (inactive); in [10], 0.00857; in assay [11] it was -0.429; in assay [12], 0.452; in [13] it was -0.363. The z-score in [14] was -0.198; in assay [15], 0.711; in assay [16] it was -0.914; in assay [17] it was 0.055 (inactive); in assay [18] it was -0.112; in assay [19], -0.523. In assay [20], the z-score was 0.574 (inactive). In [2], this molecule yielded a composite z-score of 0.196.

As for `CCCCCN1CC=CC23O[C@@H]4C=CCOC(=O)[C@@H]4[C@H]2C(=O)N(CCCCCO)[C@@H]3C1=O` (stereo not given in full), the z-score in assay [1] was 1.73 (inactive); in assay [3], 1.47 (inactive); in [4], 0.702 (inactive); in assay [5] it was 1.45 (inactive); in [6] it was 0.601 (inactive); in assay [7], 0.461. Moreover, the z-score was 1.35 (inactive) in [8]; 0.575 (inactive) in [9]; 1.94 in assay [10]; -0.438 in [11]; -0.28 in assay [12]; -1.03 in assay [13]. Further, the z-score in assay [14] is 1.27; in [15], -1.6; in assay [16], -0.012; in assay [17], 0.211 (inactive); in [18], 0.85; in [19], 0.876. The z-score in [20] is -0.0947 (inactive). In assay [2], this molecule showed a composite z-score of -0.0766.

On to `CCOC(=O)C1=C[C@@H](C(C)(C)C)N(S(=O)(=O)c2ccc(C)cc2)[C@H]1c1ccccc1Cl`, for which the z-score is -1.29 (inactive) in [1]; -0.747 (inactive) in assay [3]; 0.627 (inactive) in [4]; -0.775 (inactive) in [5]; 0.193 (inactive) in [6]; -0.535 in assay [7]. The z-score was -1.54 (inactive) in assay [8]; -0.44 (inactive) in assay [9]; 0.1 in [10]; -0.917 in assay [11]; -1.16 in assay [12]; -1.81 in assay [13]. Also, the z-score in [14] was -0.991; in assay [15], -1.2; in assay [16] it was 3.95; in assay [17], 0.147 (inactive); in [18], -0.822; in assay [19] it was -0.863. Also, in assay [20], the z-score is 0.772 (inactive). Further, the composite z-score in assay [2] came out at 0.208.
